Among the data in PubChem BioAssay (NCI) are growth inhibition values, retold here.

Compounds without any hit were thinned out: in the full panel of roughly 79,000, 15% have a hit. A number with no mark means an inactive call. The source made the active and inactive calls. No stated cut-off is given here; in the data, active means growth inhibition above about 70%; inactive means the rest.

A short description of assay [1]: NCI Yeast Anticancer Drug Screen. Data for the rad50 strain (AID 155).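 Further: 0% = growth of vehicle-only cultures of the same strain.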 As to conditions: S. cerevisiae rad50 strain growth inhibition; at 50.0 µM; hits give high values. The method, boiled down: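 DNA repair mutant yeast, compound exposure, growth read-out; inhibition is taken relative to vehicle.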
A short description of assay [2]: NCI Yeast Anticancer Drug Screen. Data for the mec2-1 strain (AID 157). The settings on record: S. cerevisiae mec2-1 strain, at 50.0 µM, hits give high values. The method, boiled down:
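Growth inhibition is read against vehicle-treated controls after compound exposure of the mec2-1 yeast strain, which is defective in DNA damage repair or cell cycle control.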

The nature of assay [3]: NCI Yeast Anticancer Drug Screen. Data for the sgs1 mgt1 strain (AID 161).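 Further: 0% = growth of cultures given vehicle only.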 The settings on record: S. cerevisiae sgs1 mgt1 strain, at 50.0 µM, hits give high values. The method, boiled down: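 This yeast growth screen uses a strain with defined DNA-repair lesions; compound-treated growth is compared with vehicle-treated growth.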
Assay [4] can be described thus: NCI Yeast Anticancer Drug Screen. Data for the cln2 rad14 strain (AID 165).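 Further: 0% = growth equal to vehicle treated cultures.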 As to conditions: S. cerevisiae cln2 rad14 strain, at 50.0 µM, hits give high values. In outline:
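Growth inhibition, relative to vehicle-treated controls, is the read-out. The test organism is a yeast strain with defined genetic alterations, cln2 rad14.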

The nature of assay [5]: NCI Yeast Anticancer Drug Screen. Data for the bub3 strain (AID 167). As to conditions: S. cerevisiae bub3 mutant strain, at 50.0 µM, hits give high values. The method, boiled down:
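In this screen, a yeast mutant lacking normal mitotic checkpoint function is challenged with compound. Relative growth versus vehicle gives the inhibition value.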

Assay [6] is described as follows: NCI Yeast Anticancer Drug Screen. Data for the mlh1 rad18 strain (AID 175). The settings on record: S. cerevisiae mlh1 rad18 strain growth inhibition; at 50.0 µM; hits give high values. The method, boiled down:
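Cells of a genetically altered yeast strain, deficient in DNA damage repair, were treated with compound. Their growth was then compared with that of vehicle-treated cultures to give inhibition.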

As for `O=C(OC1CCCC1OC(=O)c1ccccc1)c1ccccc1` (stereo unspecified), the growth inhibition is -11.5% in assay [1]; 9.6% in assay [2]; 1.6% in assay [3]; -5.3% in assay [4]; 12.2% in assay [5]; 22.4% in assay [6].
For the molecule `NC(=O)COc1ccccc1`, the growth inhibition is -14.5% in assay [1]; -8.75% in assay [2]; -1.1% in assay [3]; 14.6% in assay [4]; -0.15% in assay [5]; 27.9% in assay [6].
`CCOC(=O)/C(C#N)=C\Nc1ccc(C)cc1`: the growth inhibition in assay [1] is -0.85%; in assay [2], -26.6%; in assay [3] it was -7.95%; in assay [4] it was -2.55%; in assay [5], -12.1%; in assay [6], -8.75%.
For the molecule `[NH-]C(CC(N)=O)C(=O)O.[NH-]C(CC(N)=O)C(=O)O.[Zn+2]` (stereo unspecified), the growth inhibition in assay [1] was -3.15%; in assay [2] it was -2.05%; in assay [3], -3.9%; in assay [4], -18.1%; in assay [5], -2.75%; in assay [6] it was 5.25%.
In the case of `COc1cc2c(cc1O)CN1Cc3cc(O)c(OC)cc3C2C1`, the growth inhibition is -4.95% in assay [1]; 2.35% in assay [2]; -9.1% in assay [3]; -20.9% in assay [4]; -10% in assay [5]; 13.3% in assay [6].
As for `CCOC(=O)C(C)(Br)C(Br)c1ccc([N+](=O)[O-])cc1` (stereo unspecified), the growth inhibition in assay [1] was 96.8% (active); in assay [2] it was 93.2% (active); in assay [3] it was 96.9% (active); in assay [4], 42.7%; in assay [5], 80.9% (active); in assay [6], 97% (active).
As to `CCC(=O)Oc1ccccc1C(C)C`, the growth inhibition in assay [1] is 9.8%; in assay [2], -14.6%; in assay [3], 1.9%; in assay [4] it was 8.55%; in assay [5], -6.25%; in assay [6] it was 12.2%.
On to `CC(=O)Nc1cc(F)c(N)c(F)c1`, for which the growth inhibition in assay [1] was -10.9%; in assay [2], -4.3%; in assay [3], -13.3%; in assay [4], -5.25%; in assay [5], 0.05%; in assay [6], -3.8%.
On to `CC(NCCNC(C)c1ccccc1)c1ccccc1` (stereo unspecified), for which the growth inhibition in assay [1] is 6.65%; in assay [2] it was -22.3%; in assay [3], -1.25%; in assay [4], -35.1%; in assay [5] it was 1.85%; in assay [6] it was 8.45%.
For `COC(=O)c1ccc(Cl)nc1`, the growth inhibition was 0.85% in assay [1]; -8.6% in assay [2]; -9.7% in assay [3]; -6.75% in assay [4]; -11.1% in assay [5]; -10.3% in assay [6].
Consider `O=C1c2ccccc2C(=O)N1CCCO`, for which the growth inhibition in assay [1] was -4.55%; in assay [2], -1.9%; in assay [3], -15.4%; in assay [4] it was -23.8%; in assay [5], -17.7%; in assay [6], 8.9%.
On to `Cc1[nH]c(=O)[nH]c(=O)c1-n1nnc2ccccc2c1=O`, for which the growth inhibition was 21.9% in assay [1]; 12.8% in assay [2]; 20.7% in assay [3]; -7.05% in assay [4]; 8.3% in assay [5]; 6.8% in assay [6].
As to `CC(=O)OC1[C@H](OC(C)=O)C2=C(C)[C@@H](OC(C)=O)C[C@@]2(C(C)(C)O)[C@@H](OC(C)=O)[C@H]2[C@@]1(C)[C@@H](OC(C)=O)CC(OC(C)=O)[C@]21CO1` (stereo partly specified), the growth inhibition was 3.4% in assay [1]; 29.9% in assay [2]; -20.3% in assay [3]; 7.05% in assay [4]; -32.8% in assay [5]; -59% in assay [6].
For `COc1ccc(C(SCC(N)C(=O)O)(c2ccccc2)c2ccccc2)cc1` (stereo unspecified), the growth inhibition was 32.8% in assay [1]; -11.7% in assay [2]; 37% in assay [3]; -42.4% in assay [4]; 10.8% in assay [5]; 54.6% in assay [6].
With `COC(=O)c1cncn1C1CC1`, the growth inhibition was 8.25% in assay [1]; -7.1% in assay [2]; -3.2% in assay [3]; -58.5% in assay [4]; -2.95% in assay [5]; -8.2% in assay [6].
Consider `O=C(Nc1c(C(=O)NC2CCCCC2)[nH]c(=O)[nH]c1=O)c1ccc(Cl)cc1`, for which the growth inhibition in assay [1] is -18.8%; in assay [2], -1.35%; in assay [3] it was -19.4%; in assay [4] it was 2.85%; in assay [5], -0.25%; in assay [6], 5.5%.
On to `O=C1CC(C2OCOC3COCOC32)CC(=O)N1` (stereo unspecified), for which the growth inhibition in assay [1] was 4.15%; in assay [2], -5.1%; in assay [3], -7.15%; in assay [4] it was 2.3%; in assay [5], -12.8%; in assay [6], -1.65%.
Take `Cc1ccc2c(c1)sc(C)[n+]2CCO`: the growth inhibition in assay [1] is -19.9%; in assay [2], -19.5%; in assay [3] it was -38.8%; in assay [4], -5.65%; in assay [5], -9.65%; in assay [6], -18.4%.
For the molecule `O[C@@H]1CC2(Cl)CC1(Cl)C(Cl)=C2Cl` (stereo partly specified), the growth inhibition was 19.4% in assay [1]; 5.5% in assay [2]; 11.7% in assay [3]; -2.05% in assay [4]; -4.1% in assay [5]; 18.5% in assay [6].
Consider `CCOC(=O)c1ccc(NC(=O)Nc2ccccc2C(=O)OC)cc1`, for which the growth inhibition in assay [1] is 9.95%; in assay [2], 0.35%; in assay [3], 2.7%; in assay [4], 9.55%; in assay [5], 25.4%; in assay [6] it was 7.4%.
Regarding `CCCNC(=O)Nc1ccc(Nc2ccccc2)cc1`, the growth inhibition in assay [1] was 5.9%; in assay [2], 2.5%; in assay [3] it was -0.5%; in assay [4], 4.4%; in assay [5], 18.2%; in assay [6], 2%.
